Compound activity: PubChem, National Center for Advancing Translational Sciences (NCATS)
HP1b chromo inh = HTS for Inhibitors of HP1-beta Chromodomain Interactions with Methylated Histone Tails. AlphaScreen HP1-beta / biotin-H3K9me3 peptide binding. Potency, µM (doses to about 114 µM), actives largely listed as inhibitors. actives 0.56% (n = 390,000); also: nearly all actives have a fitted effect of over 70% in size
Target sequence (P83916 whole entry, looked up): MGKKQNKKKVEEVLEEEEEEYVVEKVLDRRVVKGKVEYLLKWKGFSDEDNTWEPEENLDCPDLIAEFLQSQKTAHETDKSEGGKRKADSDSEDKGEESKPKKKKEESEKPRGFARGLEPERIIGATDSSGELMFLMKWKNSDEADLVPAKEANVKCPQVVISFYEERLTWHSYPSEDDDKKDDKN
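AlphaScreen: HP1-beta (50 nM) preformed 30 min with biotin-H3(1-18)K9me3 peptide (50 nM) in PBS pH 7.4, 0.01% Tween-20. Compound added for 30 min at RT, then streptavidin donor/nickel chelate acceptor beads (10 ug/mL) for 30 min.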
BAZ2B inh = qHTS Assay for Inhibitors of BAZ2B | Bromodomain adjacent to zinc finger domain protein 2B (Homo sapiens), Q9UIF8 | AlphaScreen BAZ2B-H3K14Ac peptide displacement | Potency, µM (series often up to 114 µM), usual class: inhibitors | actives 4.4% (n = 360,000); also: nearly all actives have a fitted effect of over 60% in size
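Compounds, titrated to a top concentration of 110 uM, were incubated 30 min at room temperature with preformed BAZ2B/acetyl-K14 H3 peptide complex (50 nM each). Proximity signal was measured by AlphaScreen after 20 min with beads.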
G9a inh = qHTS Assay for Inhibitors of Histone Lysine Methyltransferase G9a. Histone-lysine N-methyltransferase EHMT2 (Homo sapiens), Q96KQ7. G9a H3K9 monomethylation, AlphaScreen, 2 h. Potency, µM (series often up to 102 µM), usual class: inhibitors. actives 8.8% (n = 350,000); also: nearly all actives have a fitted effect of over 75% in size
Target sequence (Q96KQ7 913-1193 limits assumed): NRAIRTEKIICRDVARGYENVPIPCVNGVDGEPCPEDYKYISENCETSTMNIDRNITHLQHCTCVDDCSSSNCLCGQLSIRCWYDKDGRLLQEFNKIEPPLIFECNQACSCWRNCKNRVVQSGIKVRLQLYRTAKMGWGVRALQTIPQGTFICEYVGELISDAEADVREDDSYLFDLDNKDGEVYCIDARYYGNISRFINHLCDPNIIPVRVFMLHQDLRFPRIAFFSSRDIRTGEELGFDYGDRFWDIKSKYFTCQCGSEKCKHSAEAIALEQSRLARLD
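G9a (20 nM) was preincubated 15 min with compound, then reacted 2 h at room temperature with 500 nM biotin-H3K9 peptide and 20 µM SAM. Monomethyl-H3K9 detected by AlphaScreen using anti-H3K9me1 antibody.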
GLS inhibitor = qHTS for Inhibitors of Glutaminase (GLS); AID 624170, 2012; GLS enzymatic activity, qHTS titration; actives 0.21% (n = 410,000); Potency, µM (top dose mostly 45.5 µM), actives largely listed as inhibitors; Glutaminase kidney isoform, mitochondrial (Homo sapiens), O94925
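Two-point fluorescence kinetic (t0, 30 min RT) for hKGA; glutamate detected via glutamate oxidase–HRP–Amplex Red. Substrate: 1 mM L-glutamine solution; buffer 45 mM KH2PO4, pH 8.2.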
JMJD2A Tudor inh = qHTS Assay for Inhibitors of JMJD2A-Tudor Domain | Lysine-specific demethylase 4A (Homo sapiens), O75164 | AlphaScreen JMJD2A-Tudor / H3K4me3 peptide binding | actives 4.4% (n = 390,000) | Potency, µM (titrated, usually from 114 µM), most hits filed as inhibitors; also: nearly all actives have a fitted effect of over 50% in size
L3MBTL1 inh = qHTS Assay for the Inhibitors of L3MBTL1; Lethal(3)malignant brain tumor-like protein 1 (Homo sapiens), Q9Y468; AlphaScreen L3MBTL1–H3K9me1 peptide binding; Potency, µM (top dose mostly 57.1 µM), hits mostly inhibitors; actives 0.66% (n = 230,000); AID 485360, 2010; also: nearly all actives have a fitted effect of over 60% in size
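L3MBTL1 50 nM + b-AHA-H3(1-15)K9me1 75 nM, 30 min RT; compound added, 30 min RT; streptavidin donor/Ni-chelate acceptor beads 10 ug/mL each final, 30 min RT dark; AlphaScreen read.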
Of the large screens only hits and unclear results are named; the others gave an inactive call. The list is not random: actives were taken first. Their share in the collection is about 10%. Calls follow the shape of the dose curve; as a rule, active = well fitted curve in the direction sought with a large enough effect; inconclusive = small, poorly fitted or top-dose-only effect, or another doubt; inactive = no such curve, though single readings can be large; an effect the other way counts as inactive or inconclusive.

COc1cccc(-c2nnc3sc(CN4CCCCC4)cn23)c1	G9a inh 12.6µM (no result: L3MBTL1 inh)
CO/S(=N\S(=O)(=O)c1ccc(Cl)cc1)c1ccc([N+](=O)[O-])cc1 (stereo not given)	G9a inh 3.2µM (no result: HP1b chromo inh, BAZ2B inh, GLS inhibitor, JMJD2A Tudor inh, L3MBTL1 inh)
Clc1ccccc1CN1CCN(c2ncccn2)CC1	HP1b chromo inh inconclusive, BAZ2B inh inconclusive, G9a inh 31.6µM, JMJD2A Tudor inh 1µM
O=C(C1=C(O)C(=O)N(CC2CCCO2)C1c1ccccc1)c1ccco1 (stereo not given)	G9a inh 45µM (no result: L3MBTL1 inh)
O=C(NCC(c1cccnc1)N1CCc2ccccc2C1)C(=O)Nc1cccc(Cl)c1 (stereo not given)	none (no result: L3MBTL1 inh)
CC1(c2ccc(OC(F)F)cc2)NC(=O)N(CC(=O)Nc2ccc(N3CCCCC3)cc2)C1=O (stereo not given)	HP1b chromo inh inconclusive, BAZ2B inh inconclusive, G9a inh 7.1µM, JMJD2A Tudor inh inconclusive
COc1ccc(C)cc1-n1nnc(-c2nc(-c3ccccc3Cl)no2)c1N	none (no result: L3MBTL1 inh)
CCOc1ccc(OCCOCCOc2ccccc2Cl)cc1	none
CCC1CC=CC2C1C(=O)N(Cc1ccccc1)C2c1ccoc1 (stereo not given)	none (no result: BAZ2B inh, G9a inh, GLS inhibitor, L3MBTL1 inh)
Cc1ccc(-c2cn3cccnc3n2)cc1NC(=O)Cc1ccccc1	none (no result: L3MBTL1 inh)
COc1ccc2oc(=O)c(C(=O)NCCc3c(C)[nH]c4ccc(C)cc34)cc2c1	HP1b chromo inh inconclusive, BAZ2B inh 25.1µM, G9a inh inconclusive, JMJD2A Tudor inh inconclusive (no result: L3MBTL1 inh)
CCOC(=O)COc1ccc(C)cc1C(=O)c1ccn2nc(-c3ccc(Cl)cc3)cc2n1	none (no result: L3MBTL1 inh)
Cc1c(Cl)ccc2sc(NC(=O)c3ccco3)nc12	none (no result: G9a inh)
O=C(NC1CC(=O)N(c2ccc(F)cc2)C1)c1ccco1 (stereo not given)	none (no result: L3MBTL1 inh)
CC(C)(Oc1ccc(Cl)cc1)C(=O)Nc1nc2ccc(S(C)(=O)=O)cc2s1	G9a inh 11µM (no result: L3MBTL1 inh)
CSc1cccc(NS(=O)(=O)c2ccc3[nH]cc(C(=O)N4CCCC4)c(=O)c3c2)c1	none (no result: BAZ2B inh, L3MBTL1 inh)
Nc1[nH]n2c(=O)cc(-c3ccccc3)nc2c1N=Nc1ccc(S(N)(=O)=O)cc1	BAZ2B inh inconclusive, G9a inh 35µM, JMJD2A Tudor inh inconclusive
COc1ccccc1Cn1c(=S)[nH]c2cc(C(=O)N3CCC(C(N)=O)CC3)ccc2c1=O	G9a inh 79µM, GLS inhibitor inconclusive (no result: L3MBTL1 inh)
COc1ccc(CNC(=O)c2cc3c(=O)oc4ccc(C)cc4c3s2)c(OC)c1	none (no result: L3MBTL1 inh)
O=C1/C(=C\c2cccc(O)c2)SC(=S)N1Cc1ccccc1	BAZ2B inh 40µM, JMJD2A Tudor inh 45µM
COc1cc(/C=C2/SC(=S)N(Cc3ccccc3)C2=O)ccc1O	HP1b chromo inh inconclusive, BAZ2B inh 40µM, G9a inh 45µM, JMJD2A Tudor inh 40µM, L3MBTL1 inh inconclusive
COc1ccc(NC(=O)Nc2cccc(OCc3cc(=O)n4cccc(C)c4n3)c2)c(OC)c1	G9a inh inconclusive (no result: L3MBTL1 inh)
O=C(COc1ccccc1Cl)Nc1cccc(S(=O)(=O)NC2=NCCCCC2)c1	G9a inh 50.1µM
CC1CCCN(CCCOc2ccccc2-c2ccccc2)C1 (stereo not given)	HP1b chromo inh inconclusive, BAZ2B inh 40µM, G9a inh 11µM, JMJD2A Tudor inh 1.1µM
CCC1=NN2C(=N)/C(=C\c3cccn3-c3c(C)cccc3C)C(=O)N=C2S1	G9a inh inconclusive
CCOc1cccc(C2C=C(c3ccc4c(c3)OCO4)NC(c3ccc(Br)cc3)N2)c1O (stereo not given)	none (no result: BAZ2B inh, G9a inh, GLS inhibitor, L3MBTL1 inh)
COc1ccc(CCN2C(=O)NC(NC(C)=O)(C(F)(F)F)C2=O)cc1OC (stereo not given)	none
Cc1ccc(Nc2nnc(SCC(=O)c3ccc(Br)s3)s2)c(C)c1	G9a inh 11.2µM
CCCCOC(=O)c1ccc(NC(=O)c2cc3c(=O)n4cccc(C)c4nc3n2C)cc1	none (no result: L3MBTL1 inh)
COc1ccc(NC(=S)NCCc2c(C)[nH]c3ccc(OC)cc23)cc1	G9a inh 50.1µM, JMJD2A Tudor inh inconclusive (no result: BAZ2B inh, L3MBTL1 inh)
O=C(CN1C(=O)C2CC=CCC2C1=O)Nc1ccccc1N1CCCC1 (stereo not given)	G9a inh 50µM
